Laboratory results as given in PubChem BioAssay AID720594 (Broad Institute, 2013).
Measured potencies and affinities stand elsewhere. Activity calls are given as the source filed them.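 Rule for the calls: active = falling ATP light signal with a fitted half-maximal concentration at most twice the highest valid tested dose; inconclusive = flat fit with moderate signal loss, or poor fit; inactive = the rest.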

Experiment: HepG2 hepatoma cell cytotoxicity, dose response, cytotoxicity control, CellTiter-Glo luminescence, dry powder, set 3 (AID 720594)

Compound	outcome
Cc1ccc(C(=O)Nc2nc(-c3ccccn3)cs2)o1	inactive
COC(=O)c1ccc(NC(=O)CSc2ccc(-c3ccccn3)nn2)cc1	inactive
CC1CC(C)CN(S(=O)(=O)c2ccc(C(=O)Nc3nnc(C4=COCCO4)o3)cc2)C1 (stereo not drawn)	inactive
Cc1cccc(NC(=O)CSc2ccc(-c3ccccn3)nn2)c1C	inactive
O=C(Nc1nnc(C2=COCCO2)o1)c1ccc(S(=O)(=O)N2CCCCC2)cc1	inactive
CCCCC(=O)NC(c1ccco1)c1ccc2cccnc2c1O (stereo not drawn)	inactive
CC1CCN(S(=O)(=O)c2ccc(C(=O)Nc3nnc(C4CC4)o3)cc2)CC1	inactive
O=C(CSc1n[nH]c(-c2ccccn2)n1)Nc1ccc(Cl)cc1	inactive
Cc1c(C(=O)N(C)C)sc2nc(-c3ccccn3)[nH]c(=O)c12	inactive
Cc1ccc(S(=O)(=O)CCc2nnc(NC(=O)c3ccccc3)s2)cc1	inactive
O=C(CSc1ccc(-c2ccccn2)nn1)NC1CCCCC1	inactive
CC1CCN(S(=O)(=O)c2ccc(C(=O)Nc3nnc(-c4ccno4)o3)cc2)CC1	inactive
COC(=O)Cc1cc(=O)n(-c2nc3ccccc3[nH]2)[nH]1	inactive
FC(F)(F)c1cc(-c2nn[nH]n2)cc(C(F)(F)F)c1	inactive
CCc1cc2c(=O)[nH]c(-c3ccccn3)nc2s1	inactive
CC1CCN(S(=O)(=O)c2ccc(C(=O)Nc3nnc(-c4ccco4)o3)cc2)CC1	inactive
O=C(CSc1ccc(-c2ccccn2)nn1)Nc1nccs1	inactive

Compound	outcome
Cc1ccc(C(=O)Nc2nc(-c3ccccn3)cs2)cc1S(=O)(=O)N1CCOCC1	inactive
O=C(Nc1nnc(-c2ccc(F)cc2)o1)c1ccc(S(=O)(=O)N2CCCCC2)cc1	inactive
O=C(CSc1ccc(-c2ccccn2)nn1)Nc1ccccc1	inactive
O=C(CSc1ccc(-c2ccccn2)nn1)N1CCCC1	inactive
c1ccc(-c2nc(-c3ccncc3)n[nH]2)nc1	inactive
O=C(Nc1nc(-c2ccccn2)cs1)c1ccco1	inactive
Cc1nnc(NC(=O)c2ccc(S(=O)(=O)N3CCCCC3)cc2)o1	inactive
O=C(Nc1nc(-c2ccncc2)cs1)c1cccc(S(=O)(=O)N2CCOCC2)c1	inactive
CC(C)CC(=O)NC(c1cccs1)c1ccc2cccnc2c1O (stereo not drawn)	inactive
Nc1nc(-c2ccccn2)nc(N)c1Cc1ccc(Cl)cc1Cl	inactive
O=C(Cc1ccccc1)NC(c1ccco1)c1ccc2cccnc2c1O (stereo not drawn)	inactive
O=C(Nc1nc(-c2ccncc2)cs1)c1ccco1	inactive
CC(C)Cc1nnc(NC(=O)c2cccc(S(=O)(=O)N3CCOCC3)c2)s1	inactive
Cc1ccc(C(=O)Nc2nc(-c3ccccc3)cs2)o1	inactive
O=C(Nc1nc(-c2ccccn2)cs1)c1ccc(S(=O)(=O)N2CCOCC2)cc1	inactive
CC1CCN(S(=O)(=O)c2ccc(C(=O)Nc3nnc(-c4ccccn4)o3)cc2)CC1	inactive
